Consider 40 molecules from PubChem BioAssay (Tox21).

Inconclusive results are not listed. Unmarked numbers belong to inactive results. Activity calls are given as the source filed them. The call rests on the fitted dose curve.

A short description of the experiment: qHTS assay to identify small molecule agonists of the AP-1 signaling pathway - cell viability counter screen (AID 1159525). Further: nearly all actives have a fitted effect of over 55% in size. The following applies: ME-180 (cervical carcinoma) AP-1-bla cells viability, ATP luminescence, 5 h; series mostly up to 76.8 µM. The text has this:
National Center for Advancing Translational Sciences [NCATS]
NIH Chemical Genomics Center [NCGC]
U.S. Environmental Protection Agency [EPA]
National Institutes of Environmental Health Sciences [NIEHS]
National Toxicology Program [NTP]
U.S. Food and Drug Administration [FDA]
Activator protein-1 (AP-1), a transcription factor, plays an important role in tumor genesis by regulating genes involved in cell proliferation, differentiation, apoptosis, and angiogenesis. AP-1 activity is induced by a complex network of signaling pathways that involves extracellular signals, such as growth factors. The AP-1 protein complex formed from c-Fos and c-Jun binding to the AP-1 response element results in transcriptional activation of genes containing such elements within their promoter.
Low molecular weight molecules have been discovered and developed to modulate various components of these signaling pathways, for example, MAP kinase inhibitors. However, many points of pathway modulation remain untested due to the lack of chemical probes making this signaling locus of general interest.
Using a beta-lactamase reporter-gene under control of the AP-1 response element, a cell-based assay [CellSensor(TM) AP-1-bla ME-180 developed by Invitrogen Corp.] was used to measure EGF-induced signaling. The Tox21 10K library compounds were measured for their ability to positively modulate the action of EC50 EGF on reporter gene activity. Compounds were screened in a 15-pt titration series in 1536-well format. The cytotoxicity of the Tox21 compound library against this cell line was tested in parallel by measuring the intra cellular ATP content in the same wells.
Tox21 Assay Protocol Summary:
2500 cells/5uL in Opti-MEM medium containing 0.5% dialyzed FBS, 0.1 mM NEAA, 1 mM sodium pyruvate and 10 mM HEPES was dispensed into 1536-well black wall/clear bottom plates using a Multidrop dispenser and cells were cultured at 37 degrees Celsius overnight. Next day 23 nL of compounds dissolved in DMSO, positive controls or DMSO were delivered to each well using a pin tool. The plates were incubated at 37 degrees Celsius for 5 hours. 1 uL of LiveBLAzerTM B/G FRET substrate (Solution A+B+C+D) was added to each well using a Flying Reagent Dispenser. After incubated at room temperature for 2.5 hours the plates were measured on an EnVision plate reader at Excitation 405nm, Emission1=460nm and Emission 2=530nm. The %Activity was determined from the ratio of 460nm/530nm.
After the plates were read for Beta-Lactamase assay on Envision; 3 ul Cell Titer Glo (Promega) was added to measure the cytotoxicity and the plates were then incubated at RT in dark for 30 min. The luminescence was read on ViewLux (Perkin Elmer, Shelton, CT) using 6 sec exposure. ViewLux data was expressed as relative luminescence units.
For primary data analysis, raw plate reads for each titration point were first normalized relative to […] EGF control (100%) and DMSO only wells (basal, 0%).
For primary data analysis for viability assay, raw plate reads for each titration point were first normalized Tetra n-octyl ammonium bromide control (-100%) and DMSO (control, 100%).
For orientation: Quantitative high-throughput screening tests each substance at several concentrations.
For the molecule `NC(=O)CC[C@@H](N)C(=O)O`, the call was inactive.
The same measure, in the same setting: to `CC(=O)SCC(CC(=O)c1ccc(C)cc1)C(=O)O` (stereo not given) belongs “inactive”; to `CCCCC(CC)COC(=O)CC#N` (stereo not given), “inactive”.
Still for that read-out and setting: then `CCCCNCC`, with “inactive”; and `CCCCCCCCCCCC(C)=O`, with “inactive”; and `CCOCCOCCOC(C)=O`, with “inactive”.
As for `CCCCOCCCC`, the call was inactive.
As for `COC(=O)c1c(C)cc(O)c(C)c1O`, the outcome was inactive.
The same measure, in the same setting: then `CC(=O)OC/C=C(/C)CCC=C(C)C`, with “inactive”.
On to `CC(C)C[P+](C)(CC(C)C)CC(C)C`, for which the call was inactive.
Still for that read-out and setting: then `O=C1Nc2ccccc2C1=O`, with “inactive”; and `CCCCCC(CC)OC(=O)CCCOc1ccc(Cl)cc1Cl` (stereo not given), with “inactive”.
The same measure, in the same setting: then `COC(=O)C(c1ccccc1Cl)N1CCc2sccc2C1` (stereo not given), with “inactive”.
`Cc1ccc(O)c(C(=O)c2ccccc2)c1`: the molecule was classed as inactive.
As for `COC(=O)c1ccc(NC(C)=O)cc1OC`, the outcome was inactive.
Turning to `C[C@@H]1CC[C@@]2(OC1)O[C@H]1C[C@H]3[C@@H]4CC[C@H]5C[C@@H](O)CC[C@]5(C)[C@H]4CC(=O)[C@]3(C)[C@H]1[C@@H]2C`, the viability change, negative = cytotoxic was 2.16% [at 6.97 µM].
For the molecule `C=C(C)C(=O)OCCOC1CC2CC1C1C=CCC21` (stereo not given), the outcome was inactive.
The same measure, in the same setting: to `CC(C)C(C)C` belongs “inactive”; to `CCO[Si](CC(C)C)(OCC)OCC`, “inactive”; to `COCCCOc1cc(C[C@@H](C[C@H](N)[C@@H](O)C[C@H](C(=O)NCC(C)(C)C(N)=O)C(C)C)C(C)C)ccc1OC`, “inactive”.
On the same count and under the same terms, to `N#Cc1cc(NC(=O)C(=O)O)c(Cl)c(NC(=O)C(=O)O)c1` belongs “inactive”; to `N#Cc1ccccc1C#N`, “inactive”.
Turning to `CC(CN1CC(=O)NC(=O)C1)N1CC(=O)NC(=O)C1` (stereo not given), the outcome was inactive.
The same measure, in the same setting: to `CCC(=O)OCCOc1ccccc1` belongs “inactive”.
The same measure, in the same setting: to `CC(C)OC(=O)C(C(=O)OC(C)C)=C1SC=CS1` belongs “inactive”.
The same measure, in the same setting: to `CC(C)(C)OC=O` belongs “inactive”.
With `Cc1ccc(NC(N)=O)cc1`, the molecule was classed as inactive.
Same read-out and setting: to `CCCCCCCOC(C)=O` belongs “inactive”.
Take `C=CCON/C(CCC)=C1\C(=O)CC(C)(C)C(C(=O)OC)=C1O`: the call was inactive.
On the same count and under the same terms, to `C[C@@H](CN1CC(=O)NC(=O)C1)N1CC(=O)NC(=O)C1` belongs “inactive”; to `CC(=O)c1ccc2ccc3ccccc3c2c1`, “inactive”.
The same measure, in the same setting: to `Cc1ccc(OC(=O)CC(C)C)cc1` belongs “inactive”; to `O=C1c2ccccc2C(=O)N1CO`, “inactive”; to `CCC(C)SSC(C)CC` (stereo not given), “inactive”.
Same read-out and setting: then `NS(=O)(=O)c1cc2c(cc1C(F)(F)F)NCNS2(=O)=O`, with “inactive”.
For `O=C(O)COc1ccc2ccccc2c1`, the result was inactive.
Same read-out and setting: then `O=S(=O)(O)CC(O)CCl` (stereo not given), with “inactive”.
Still for that read-out and setting: to `CC(C)=CCC/C(C)=C\C#N` belongs “inactive”; to `Cc1nnc(C(=O)NC(C)(C)c2nc(C(=O)NCc3ccc(F)cc3)c(O)c(=O)n2C)o1`, “inactive”.
Same read-out and setting: to `CCCCCCCCC1CO1` (stereo not given) belongs “inactive”.
